In PubChem BioAssay (NCATS) one finds Potency data, which are given here for 40 compounds.

Several values for one entry are separate records, joined by “and”; a condition that tells them apart may be missing. Equal entries are not always repeated. Inconclusive results are not listed. Where a call stands in place of a potency, no number is given. Activity calls are given as the source filed them. Calls come from the whole dose curve; as a rule, active = well fitted inhibition curve with a large enough effect; inconclusive = small, poorly fitted or top-dose-only effect; inactive = flat fitted curve, though single readings scatter.
Potency is the fitted concentration of half-maximal effect.

This assay in a line: P-glycoprotein substrates identified in KB-8-5-11 adenocarcinoma cell line, qHTS therapeutic library screen (AID 1346987). Note: nearly all actives have a fitted effect of over 65% in size. As to conditions: KB-8-5-11 (P-gp overexpressing) viability, CellTiter-Glo, 72 h; series mostly up to 44.5 µM. An excerpt: The ATP-binding cassette transporters P-glycoprotein (P-gp) is known to limit brain penetration of many chemotherapy drugs. […] As such, we developed a high-throughput screen (HTS) to identify substrates of P-gp from a series of chemical libraries including the National Center for Advancing Translational Sciences Pharmaceutical Collection NPC, 2,816 compounds), testing a total of 10,804 compounds, most of which have known mechanisms of action. We used the CellTiter-Glo viability assay to test library compounds against the parental KB-3-1 human cervical adenocarcinoma cell line and the colchicine-selected sub-line KB-8-5-11 that over-expresses P-gp. KB-8-5-11 cells were also tested in the presence of a P-gp inhibitor (tariquidar) to assess reversability of transporter-mediated resistance. Of the tested compounds, a total of 90 P-gp substrates were identified including 55 newly identified P-gp substrates. Substrates were confirmed using an orthogonal killing assay against HEK-293 cells transfected with P-gp. As exemplars, we confirmed that […] (cyclin-dependent kinase inhibitor); AT9283, (Janus kinase 2/3 inhibitor); ispinesib (kinesin spindle protein inhibitor); gedatolisib (PKI-587, phosphoinositide 3-kinase/mammalian target of rampamycin inhibitor); GSK-690693 (AKT inhibitor); and KW-2478 (heat shock protein 90 inhibitor) were substrates , and direct ATPase stimulation was assessed. ABCG2 was also found to confer high levels of resistance to AT9283, GSK-690693 and gedatolisib, while ispinesib, AT7519 and KW-2478 were weaker substrates.
The HeLa derivative cell line, KB-3-1, and its colchicine-selected, P-gp-overexpressing subline, KB-8-5-11 were maintained in DMEM with 10% FCS and Pen/Strep with glutamine at 37 degree C in 5% CO2. For KB-8-5-11 cells, colchicine was added to the medium at a concentration of 100 ng/mL. HEK-293 cells transfected with empty vector (pcDNA) or vector containing human ABCB1 (MDR-19) or ABCG2 (R-5) have been described previously (Robey, Lin, Qiu, Chan & Bates, 2011) and were maintained in EMEM supplemented with 10% FCS, Pen/Strep and glutamine with 2 mg/ml G418 to select for the expression of the transporter. Cultures were confirmed to be free of mycoplasma infection using the MycoAlert Mycoplasma Detection Kit (Lonza, Walkersville, MD). For the screen, assay medium was identical to culture medium except for KB-8-5-11 where colchicine was excluded from the medium.
All cell lines were plated into 1536-well plates at 500 cells/well in 5 uL media. Compounds were then pinned in dose-response using a 1536-head pin tool (Kalypsis, San Diego, CA) and plates were incubated at 37 degree C in 5% CO2 for an additional 72 h. CellTiter-Glo reagent (Promega) was dispensed into the wells, incubated for 5 min and luminescence was read on a ViewLux instrument (Perkin-Elmer). Cytotoxic compounds were defined as those that yielded a curve class of -1.1, -1.2, -2.1, -2.2, -2.3, or -2.4, a maximum response of >50% and an AC50 of < 10 uM. Cherry-picked hits from screening analysis were tested with both the KB pair of cell lines, and the pcDNA (empty vector control) and MDR-19 (P-gp overexpressing) pair were tested, in the absence and presence of tariquidar.
(In general: qHTS replaces the single test concentration by a dilution series.)
Take `Cc1cc(NS(=O)(=O)c2ccc(N)cc2)no1`: the Potency entry is “inactive”. The figure for `Nc1nc(=S)c2[nH]cnc2[nH]1` is 5.8 µM (active) and 1.18 µM (active); for `COc1cccc(N(C)C(=S)Oc2ccc3c(c2)CCCC3)n1` it is “inactive”.

As to `COc1cnc(NS(=O)(=O)c2ccc(N)cc2)nc1`, the Potency entry was “inactive”. `COc1ncnc(NS(=O)(=O)c2ccc(N)cc2)c1OC`: the Potency result is “inactive”. For the compound `CCn1cc(C(=O)O)c(=O)c2cc(F)c(N3CCN(C)CC3)cc21`, the Potency result was “inactive”. Consider `Cc1nnc(C(=O)NC(C)(C)c2nc(C(=O)NCc3ccc(F)cc3)c(O)c(=O)n2C)o1`, for which the Potency result is “inactive”. `CC(C)C[C@H](NC(=O)[C@H](CCc1ccccc1)NC(=O)CN1CCOCC1)C(=O)N[C@@H](Cc1ccccc1)C(=O)N[C@@H](CC(C)C)C(=O)[C@@]1(C)CO1`: the Potency was 9.2 µM (active).

Consider `O=C(O)CCn1c2c(c3ccccc31)C[C@H](NS(=O)(=O)c1ccc(F)cc1)CC2`, for which the Potency result is “inactive”.

In the case of `CCCc1cc(C(N)=S)ccn1`, the Potency entry was “inactive”. Regarding `NC1(c2ccc(-c3nc4ccn5c(=O)[nH]nc5c4cc3-c3ccccc3)cc2)CCC1`, the Potency is 11.6 µM (active).

Regarding `O=NN(CCCl)C(=O)NC1CCCCC1`, the Potency result is “inactive”. For the compound `O=C(NCC1CN(c2ccc(N3CCOCC3=O)cc2)C(=O)O1)c1ccc(Cl)s1` (stereo not given), the Potency entry was “inactive”. On to `CC1CC2C3CCC4=CC(=O)C=C[C@]4(C)[C@@]3(F)[C@@H](O)C[C@]2(C)[C@@]1(O)C(=O)CO` (stereo not given in full), for which the Potency entry is “inactive”. For `CN(C)CCc1c[nH]c2ccc(CS(=O)(=O)N3CCCC3)cc12`, the Potency entry is “inactive”. Consider `COc1cc2ncnc(Nc3cccc(Cl)c3)c2cc1OC`, for which the Potency was 8.33 µM (active) and 16.4 µM (active). The entry for `CCOCC(O)COc1ccc(NC(=O)CC[S+](C)C)cc1` (stereo not given) is “inactive”; for `O=c1cc(O)c(Cl)c[nH]1` it is “inactive”. As for `CCOC(=O)c1ccc(OC(=O)CCCCCN=C(N)N)cc1`, the Potency entry was “inactive”. As to `CO[C@@H]1[C@@H](OC(N)=O)[C@@H](O)[C@H](Oc2ccc3c(O)c(NC(=O)c4ccc(O)c(CC=C(C)C)c4)c(=O)oc3c2C)OC1(C)C`, the Potency entry is “inactive”. The figure for `CCCCCCNC(=O)n1cc(F)c(=O)[nH]c1=O` is 6.51 µM (active); for `Cc1cccc(N(C)C(=S)Oc2ccc3ccccc3c2)c1` it is “inactive”. As for `CN(Cc1cc(Br)cc(Br)c1N)C1CCCCC1`, the Potency result was “inactive”.

For the compound `O[C@@H](CNC[C@H](O)[C@H]1CCc2cc(F)ccc2O1)[C@@H]1CCc2cc(F)ccc2O1`, the Potency is 20.9 µM (active). For `CC1=C(C(=O)O)N2C(=O)[C@@H](NC(=O)C(N)c3ccccc3)[C@H]2SC1` (stereo not given in full) the value was “inactive”; for `CCN[C@H]1C[C@H](C)S(=O)(=O)c2sc(S(N)(=O)=O)cc21`, “inactive”.

As to `CC[C@H](C)C(=O)O[C@H]1C[C@@H](C)C=C2C=C[C@H](C)[C@H](CC[C@@H]3C[C@@H](O)CC(=O)O3)[C@H]21`, the Potency was 18.7 µM (active). For the compound `Cc1cccc(Nc2ccncc2S(=O)(=O)NC(=O)NC(C)C)c1`, the Potency result is “inactive”. Turning to `COc1nc(N)nc2c1ncn2[C@@H]1O[C@H](CO)[C@@H](O)[C@@H]1O`, the Potency entry was “inactive”. For `Cc1ncc([N+](=O)[O-])n1CCO` the value was “inactive”; for `CCN(CC)CC#CCOC(=O)C(O)(c1ccccc1)C1CCCCC1` (stereo not given), “inactive”; for `CC[C@H](NC(C)C)[C@H](O)c1ccc(O)c2[nH]c(=O)ccc12`, “inactive”.

`CC(N)C12CC3CC(CC(C3)C1)C2` (stereo not given): the Potency result is “inactive”. Turning to `O=S(=O)(c1cccc2cnccc12)N1CCCNCC1`, the Potency result was “inactive”. For `CN1CCN(c2c(F)cc3c(=O)c(C(=O)O)cn4c3c2OCN4C)CC1`, the Potency entry is “inactive”. On to `CC(C)(Sc1cc(C(C)(C)C)c(O)c(C(C)(C)C)c1)Sc1cc(C(C)(C)C)c(O)c(C(C)(C)C)c1`, for which the Potency result is “inactive”. Regarding `COc1ccc(C(=O)CC(=O)c2ccc(C(C)(C)C)cc2)cc1`, the Potency result was “inactive”. For `CCOc1cc(N)c(Cl)cc1C(=O)NCC1CN(Cc2ccc(F)cc2)CCO1` (stereo not given), the Potency entry was “inactive”. For `COC(=O)Nc1nc2ccc(C(=O)c3ccccc3)cc2[nH]1` the value was 699 nM (active) and 2.96 µM (active).

Turning to `CCCCc1oc2ccc(NS(C)(=O)=O)cc2c1C(=O)c1ccc(OCCCN(CCCC)CCCC)cc1`, the Potency was 26.4 µM (active) and 16.4 µM (active).
